According to publication PMC4336329 (PLoS ONE, 2015):
The whole screen tested about 310,000 compounds, of which about 14,000 (4.5%) showed an effect of 50% or more. Effects have a minus sign here. Shown is part of a subset that was picked to be rich in strong results.

Target: human ether-à-go-go-related gene (hERG) potassium channel (human, UniProt Q12809)
Assay: primary screen, population patch clamp on CHO cells stably expressing hERG; higher = less effect of the substance
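Further: peak tail current of the secondary pulse compared with the same well before compound.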

Chain of human ether-à-go-go-related gene (hERG) potassium channel (Q12809 whole entry, looked up): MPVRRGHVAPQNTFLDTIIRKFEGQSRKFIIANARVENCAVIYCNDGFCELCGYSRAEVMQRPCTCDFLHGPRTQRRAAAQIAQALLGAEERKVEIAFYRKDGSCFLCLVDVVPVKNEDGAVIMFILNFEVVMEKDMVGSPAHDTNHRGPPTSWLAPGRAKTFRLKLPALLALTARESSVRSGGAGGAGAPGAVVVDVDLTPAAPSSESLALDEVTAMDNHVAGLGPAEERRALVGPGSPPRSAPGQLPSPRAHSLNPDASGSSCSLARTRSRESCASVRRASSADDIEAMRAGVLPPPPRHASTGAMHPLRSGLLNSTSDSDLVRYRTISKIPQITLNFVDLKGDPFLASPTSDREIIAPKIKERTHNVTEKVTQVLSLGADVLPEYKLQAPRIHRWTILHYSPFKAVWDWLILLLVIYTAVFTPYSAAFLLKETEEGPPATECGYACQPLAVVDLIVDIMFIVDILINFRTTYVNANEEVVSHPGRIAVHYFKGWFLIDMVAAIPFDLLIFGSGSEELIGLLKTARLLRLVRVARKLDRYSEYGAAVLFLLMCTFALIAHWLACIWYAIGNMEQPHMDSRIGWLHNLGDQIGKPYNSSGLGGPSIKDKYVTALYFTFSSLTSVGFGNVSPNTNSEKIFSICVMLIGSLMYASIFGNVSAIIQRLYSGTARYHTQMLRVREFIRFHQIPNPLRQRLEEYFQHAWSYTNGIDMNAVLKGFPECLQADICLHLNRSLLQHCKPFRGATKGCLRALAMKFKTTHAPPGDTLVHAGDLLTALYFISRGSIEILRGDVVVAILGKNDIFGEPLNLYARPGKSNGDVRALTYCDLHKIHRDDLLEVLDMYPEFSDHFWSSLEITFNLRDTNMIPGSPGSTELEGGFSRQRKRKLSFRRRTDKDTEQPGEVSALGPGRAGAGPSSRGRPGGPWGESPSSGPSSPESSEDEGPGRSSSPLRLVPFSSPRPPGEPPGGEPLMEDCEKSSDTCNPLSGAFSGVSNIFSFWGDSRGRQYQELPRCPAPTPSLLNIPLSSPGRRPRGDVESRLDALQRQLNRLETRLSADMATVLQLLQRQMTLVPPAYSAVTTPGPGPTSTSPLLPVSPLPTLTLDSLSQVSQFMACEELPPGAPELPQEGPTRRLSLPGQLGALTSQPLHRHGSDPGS

SMILES	hERG current change (%, negative = inhibition) at 10uM [%]
COc1ccc(-c2nn(-c3ccccc3C)cc2CNCCc2cnc[nH]2)cc1F	-70.6
O=C(Nc1ccccc1Oc1ccccc1)C1CCCC1	6.32
O=C(COC(=O)c1cc(S(=O)(=O)NCc2ccccc2)ccc1O)c1cc2ccccc2o1	11.9
Cn1c(Nc2ccccc2)nc2ccccc21	1.74
COc1ccc(-c2noc(CCC(=O)NCCc3cccc(C)c3)n2)cc1	-0.562
Cn1nc(C(F)(F)F)c(-c2ccccc2)c1NC(=O)c1ccco1	-3.07
CCC1CCCCN1CCCNC(=O)c1cn(CC)c2ccc(S(=O)(=O)N3CCc4ccccc4C3)cc2c1=O (stereo not drawn)	-72
CCOC(=O)Cc1csc(NC(=O)C(NC(=O)C2CCC(C)CC2)C(C)C)n1 (stereo not drawn)	23.5
CC(=O)c1c(C)[nH]c(C(=O)OCC(=O)Nc2cc(C(F)(F)F)ccc2N2CCOCC2)c1C	-56.1
C=CCN1C(=O)c2ccc(C(=O)N(C)CC(=O)Nc3ccc(Br)cc3C)cc2C1=O	-52.5
Cc1ccc(NC(=O)[C@@H]2CCCN2S(=O)(=O)c2ccccc2C(F)(F)F)cc1S(=O)(=O)N1CCOCC1	-21.4
COc1ccccc1N/C(=N/S(=O)(=O)c1ccc(Cl)cc1)c1ccccc1	-35.1
COc1cnc(-c2ccccn2)nc1Oc1ccc(Cl)cc1	-0.157
Cn1c(COc2ccccc2)nnc1SCc1nc2ccccc2[nH]1	-9.92
CCOc1cc(/C=N/NC(=O)c2ccc(CN3CCOCC3)cc2)ccc1OC	-19.1
CC1(C)Oc2ccc3ccc(=O)oc3c2C(/C=N/O)=C1Cl	14.7
O=C(Nc1ccccc1C(=O)NCC1CCCO1)c1ccc(Cl)cc1 (stereo not drawn)	-34.8
COc1ccc(C2c3c(ncn(Cc4ccco4)c3=N)Oc3ccc4ccccc4c32)cc1 (stereo not drawn)	-7.04
N=c1c(C(=O)NCc2ccccc2)cc2c(=O)n3ccccc3nc2n1CCCN1CCOCC1	-78.6
O=C(OC1CCOC1=O)c1cncc(Br)c1 (stereo not drawn)	-15.7
COC(=O)c1[nH]c2ccc(Br)cc2c1NC(=O)CN1CCCCC1CCO (stereo not drawn)	-2.6
COc1ccc(CNC(=O)CCn2nc(C)c3c(C)n(-c4ccccc4)nc3c2=O)c(OC)c1	11.8

SMILES	hERG current change (%, negative = inhibition) at 10uM [%]
COCCN(CC(=O)Nc1cccc(C)c1C)C(=O)c1cc(-c2ccncc2)nc2ccccc12	-57.3
CC(C)NC(=O)c1cc(-c2cccs2)on1	-4.89
CNC1=C([N+](=O)[O-])CC([N+](=O)[O-])=C(N2CCNCC2)N1C	8.57
O=C(c1cccc(Cl)c1)N1CCN(Cc2ccccc2F)CC1	10.1
OC(C#CCCN1CCCCC1)(c1ccccc1)C1CCCCC1 (stereo not drawn)	-46.3
Cc1ccccc1C(=O)N=c1c(C#N)cc2c(=O)n3cccc(C)c3nc2n1Cc1ccco1	-46.2
CCOC(=O)c1cnc2ccc(C(=O)OC)cc2c1NCCc1ccc(OC)c(OC)c1	-3.95
O=C(Cn1cc2c(n1)CCCC2)NC1CCN(Cc2ccccc2)CC1	-8.32
CSc1ncccc1C(=O)NCc1ccccc1Cl	-7.25
O=C(N/N=C/c1cn(-c2ccccc2)nc1-c1ccc(F)cc1)c1ccc(Br)o1	27.7
COc1ccc(C)cc1-n1nnnc1SCC(=O)NC1CC1	0.673
Cc1cc(C)c2nc(N3CCC(C(=O)NCCN4CCOCC4)CC3)sc2c1	-10.5
O=C(Nc1ccc([N+](=O)[O-])cc1)C1COc2ccccc2O1 (stereo not drawn)	0.793
Cc1onc(-c2ccccc2)c1C(=O)OCc1nnc(-c2ccccc2)o1	-15.6
COc1ccccc1OCc1ccc(C(=O)N(C)c2ccccc2)o1	7.76
Cc1cc(-c2nn(-c3ccccc3F)cc2CNCCc2cnccn2)c(C)s1	-52.3
O=C(Nc1cccnc1)c1cc(F)c(F)cc1Cl	19.7
NC(=S)N/N=C/c1c[nH]c2ccc(OCc3ccccc3)cc12	6.65
O=c1c2ccccc2nnn1COc1ccc(Cl)cc1Br	22.2
Cc1ccccc1OCC(O)CN1CCN(c2ccccn2)CC1.Cl (stereo not drawn)	-48.8
CCOC(=O)c1cc2c(=O)n3ccccc3nc2n(C(C)C)c1=NC(=O)c1ccco1	-56.8
Cc1cc(Nc2cccc(C(F)(F)F)c2)n2nc(C)nc2n1	-51.8

SMILES	hERG current change (%, negative = inhibition) at 10uM [%]
C/C=C(\C)C(=O)NCCN1C2=NC[C@@H](Cc3ccccc3)N2C[C@H]1Cc1ccc(O)cc1	12.8
COc1cc(C(=O)NC(=S)Nc2ccc3c(c2)OCO3)cc(OC)c1OC	12.1
Clc1ccc(-n2nnnc2-c2ccccc2)cc1	-0.933
COc1ccc(N2CCN(CC(=O)NCc3ccc(Cl)cc3)CC2)cc1	-55.7
CN(C)CC/C=C1\c2cc(F)ccc2CSc2ccccc21.O=C(O)/C=C\C(=O)O	-35.4
COc1cc(CN2CCC(Oc3cc(C(=O)NC4CC4)ccc3OC)CC2)cc(OC)c1	-72.8
COc1ccc2c(c1)c(=O)c(C(=O)c1ccc(F)cc1)cn2CC(=O)Nc1ccc(F)cc1	-5.61
CCN1CC(CN(C)Cc2nc(-c3ccco3)oc2C)CC1=O (stereo not drawn)	10.4
Cc1cccc(-c2nc(CN3CCCC(C(=O)NC4CCC(C)CC4)C3)c(C)o2)c1 (stereo not drawn)	-68.4
COc1ccccc1OCC(=O)NCCc1nc2ccccc2[nH]1	2.13
Cc1cc(N)n2nc(C)c(-c3ccccc3)c2n1	-21.9
O=C(C[n+]1cc(-c2ccccc2)n2c1CCC2)c1cccs1.[Br-]	-3.31
COc1ccc(NC(=O)Nc2nnc(C(C)(C)C)s2)cc1	-18.8
O=C1NC(=Nc2ccccc2Cl)S/C1=C\c1cccc([N+](=O)[O-])c1	-0.316
COC(=O)c1[nH]c2cc(OC)ccc2c1NC(=O)CCN1CCSCC1	7.01
CCN(CC)c1ccc(C2C(C(=O)OCCOC(C)C)=C(C)NC3=C2C(=O)CCC3)cc1 (stereo not drawn)	-12.3
COC(=O)c1sc(NC(=O)CSc2nnc(Cn3nnc4ccccc43)n2C)nc1C	23.9
COc1ccc(S(=O)(=O)N(CC(=O)N2CCN(C)CC2)c2ccc(C)cc2)cc1OC	-11
O=c1c(Cl)c(NCC2CCCO2)cnn1C12CC3CC(CC(C3)C1)C2 (stereo not drawn)	-29.3
CC1CN(c2ccc([N+](=O)[O-])c3cccnc23)CC(C)N1 (stereo not drawn)	-33.4
O=c1c2ccccc2ncn1-c1ccc(Cl)cc1[N+](=O)[O-]	-4.65
COc1ccccc1C(=O)Nc1ccc(OCC(=O)N2CCCCC2)cc1	-2.87

SMILES	hERG current change (%, negative = inhibition) at 10uM [%]
O=C(NCCO)c1cc2cc(Cl)cc(Cl)c2oc1=O	-3.65
Cc1ccc(-c2nn3c(C)nnc3c3ccccc23)cc1S(=O)(=O)NC(C)c1ccccc1 (stereo not drawn)	-50.8
CCCC(=O)n1nc(-c2ccco2)nc1SCc1ccccc1	0.232
O=C(NN=C1C2CC3CC(C2)CC1C3)c1cccc(S(=O)(=O)N2CCOCC2)c1	0.586
CC(=O)Nc1nc(C)c(Oc2ccc(C)cc2)c(=O)[nH]1	-1.03
O=[N+]([O-])c1ccc(Sc2n[nH]c(-c3ccco3)n2)nc1	-0.59
COC(=O)[C@@]12CCCN1[C@H](c1ccc(-c3ccccc3)cc1)[C@H]1C(=O)N(C)C(=O)[C@H]12.O=C(O)C(F)(F)F	-14.2
C=CCOC(=O)C1=C[C@@H](c2cn(C(C)=O)c3ccccc23)C[C@@H](OCc2ccc(CO)cc2)O1	-93.5
CN(Cc1cccnc1)Cc1cn(Cc2ccccc2)nc1-c1ccc2c(c1)OCO2	-11.7
Cl.OCCNc1nc(NCc2ccccc2)c2ccccc2n1	-54.6
Cc1ccc(C)c(-n2c(C)cc(/C=N/NC(=O)c3c(C)nc4cc(C)ccn34)c2C)c1	-0.122
Cc1nc(C)n(C(C)CNS(=O)(=O)c2ccc(Cl)cc2)n1 (stereo not drawn)	13.9
CCOc1ccc(CCNC(=O)C2CCCN(c3ncnc4c3nc3n4CCCCC3)C2)cc1 (stereo not drawn)	-58.6
COc1cc(C(=O)N(CCc2ccccc2)C2=CC3CCC(C2)N3C)cc(OC)c1OC.Cl.O (stereo not drawn)	-29.2
O=C(NCCc1nc2ccccc2[nH]1)c1ccc(Cl)c([N+](=O)[O-])c1	-56.2
Cc1sc2nc(SCC(=O)Nc3c(C)n(C)n(-c4ccccc4)c3=O)n(C)c(=O)c2c1C	9.4
O=C(c1ccc(Br)o1)N1CCN(c2ccccn2)CC1	-19.3
COc1ccc2[nH]cc(C(=O)CN3CCC(C)CC3)c2c1	-5.75
CCOc1ccc(NC(=O)CSc2nnc(CNC(=O)c3ccco3)o2)cc1	-10.2
Cc1c(NC(=O)C2Cc3ccccc3CN2C(=O)c2ccco2)c(=O)n(-c2ccccc2)n1C (stereo not drawn)	-13.7
N#Cc1ccsc1NC(=O)c1ccccn1	-4.67
